From PubChem BioAssay AID652104 (National Center for Advancing Translational Sciences (NCATS), 2013)
Values joined by “and” are separate entries in the source; they are usually repeats but may differ in a detail not shown here. Identical values can stand only once. About 7,200 (1.8%) of roughly 410,000 compounds were called active. Where a call stands in place of a potency, no number is given. Another 7% or so got no clear call; they are omitted. Calls come from the whole dose curve; as a rule, active = well fitted activation curve with a large enough effect; inconclusive = small, poorly fitted or top-dose-only effect, or another doubt; inactive = no such curve, though single readings can be large or run the other way. The sample as a whole holds a higher share of actives than the screen did. The source holds several records for some structures; these can differ, active in one and inactive in another.
Potency is the fitted concentration of half-maximal effect.

Experiment: qHTS of TDP-43 Inhibitors; note: nearly all actives have a fitted effect of over 50% in size
Conditions: TDP-43 expressing yeast growth rescue, BacTiter-Glo, 24 h; series mostly up to 46.1 µM
How it was run: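 Galactose-induced TDP-43 yeast, OD600=0.02, compound pinned; 24 hr, 30 deg C; BacTiter-Glo luminescence for growth. Inhibitors of TDP-43 toxicity read as activators.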
With CCCCN1C(=O)c2[nH]nc(-c3ccccc3O)c2C1c1cccc(OCc2ccccc2)c1 (centres undefined) the Potency was “inactive”.
For Cc1ccc(Cl)cc1N1CCN(C(=O)C2CCC(CNS(=O)(=O)c3cccs3)CC2)CC1 (centres undefined), the Potency was “inactive”.
In the case of CSc1oc(-c2cccs2)nc1S(=O)(=O)c1ccc(Br)cc1, the Potency is reported as “inactive”.
In the case of Cc1ccc(Cl)cc1NC(=O)Cc1ccc(-n2c(C)nc3cccnc32)cc1, the Potency is reported as “inactive”.
In the case of CN1c2ccc(C=O)c3c(C=O)ccc(c23)N(C)C1(C)C, the Potency is reported as “inactive”.
With CCCC12CN3CC(CCC)(CN(C1)C3c1c[nH]c3ccc(OC)cc13)C2=O (centres undefined) the Potency was “inactive”.
In the case of CCOc1ccc(N(CC)S(=O)(=O)N2CCCC(C(=O)NCc3ccc(Cl)cc3)C2)cc1 (centres undefined), the Potency is reported as “inactive”.
With CCCCC12CN3CC(C)(CN(C1)C3c1ccc(O)c(OC)c1)C2=O (centres undefined) the Potency was “inactive”.
In the case of N/C(Cc1ccc([N+](=O)[O-])cc1)=N\OC(=O)C1CCCCC1, the Potency is reported as 20 µM (active).
With CC(C)C12CN3CC(C(C)C)(CN(C1)C3c1ccc(OCc3ccccc3)cc1)C2=O (centres undefined) the Potency was “inactive”.
With Cc1cc(C)c2oc(C(=O)Nc3ccc(S(=O)(=O)N4CCCCCC4)cc3)cc(=O)c2c1 the Potency was “inactive”.
For Cc1nn2c(=O)cc(COC(=O)c3ccccc3NC(=O)COc3ccccc3C)nc2s1, the Potency was “inactive”.
For Cc1cccc(CNS(=O)(=O)c2ccc(-c3cnc(C4CC4)o3)cc2)c1, the Potency was “inactive and 12.6 µM (active)”.
For COc1ccc(CC(=O)Nc2nnc3n2CCS3)cc1OC, the Potency was “inactive”.
In the case of Cc1ccc(C(=O)OCc2nc(N)nc(Nc3ccccc3C)n2)cc1, the Potency is reported as 12.6 µM (active).
With COc1ccc(-c2cc(C(=O)NCc3cc(OC)c(OC)c(OC)c3)[nH]n2)cc1 the Potency was “inactive”.
In the case of COc1ccccc1OCCCn1c(-c2ccc(Cl)cc2)nc2ccccc2c1=O, the Potency is reported as “inactive”.
For Cc1cccc(-c2nc(SCc3ccc(Br)cc3)n3[nH]c(=O)cc3n2)c1, the Potency was “inactive”.
With Cc1ccc(C(C)C)c(OCCSc2nc3ccccc3n2CC(=O)O)c1 the Potency was “inactive”.
In the case of Cc1ccccc1S(=O)(=O)NC(=O)C1(C)CCN1C(=O)Cc1ccc(Cl)cc1Cl (centres undefined), the Potency is reported as “inactive”.
For Cc1c(Cl)cccc1-c1ccc(CNCCCSc2nnnn2C)o1, the growth rescue (activation) was 0% [at 9.22 µM] (inactive).
In the case of CSc1ccccc1NC(=O)CCS(=O)(=O)c1nc(-c2cccs2)cc(C(F)(F)F)n1, the Potency is reported as “inactive”.
In the case of CCC(Sc1nnc(-c2ccc(OC)cc2)c(-c2ccc(OC)cc2)n1)C(=O)NC1CCCCC1 (centres undefined), the Potency is reported as “inactive”.
In the case of CCCc1cc(-c2n[nH]c(=S)n2CC)c2ccccc2n1, the Potency is reported as “inactive”.
With COc1cccc(CN2CCc3nc(SCC(=O)Nc4ccccc4)[nH]c(=O)c3C2)c1 the Potency was “inactive”.
In the case of Cc1ccc(S(=O)(=O)c2nc(-c3cccs3)oc2N2CCCCC2)cc1, the Potency is reported as “inactive”.
In the case of NC(=O)Nc1ccc(C(=O)OCC(=O)NC2CCCc3ccccc32)cc1 (centres undefined), the Potency is reported as “inactive”.
In the case of COCCNC(=O)CSc1c(C)cnc2c1c(=O)n(C)c(=O)n2C, the Potency is reported as “inactive”.
With O=C1[C@@H]2C(c3cccnc3)=NO[C@@H]2C(=O)N1c1ccc(Cl)cc1Cl the Potency was 35.5 µM (active).
